Reference: ChEMBL document CHEMBL3988442, “University of Dundee, Small-Polar-MMV Screening Library” (2021)
For some of these results: Potency and affinity values are given separately.

Columns and labels:
Parameters in all cases: scale not given: direction of the effect not stated beside the values
[1] = biological target: Protein translocase subunit SecA (Escherichia coli (strain K12)) (UniProt P10408); test: Assay to Identify E. coli SecA ATPase Inhibitors; format: functional; details: 30 µM
[2] = biological target: T1, Ubiquitin-activating enzyme e1, putative (Leishmania donovani (strain BPK282A1)) (UniProt E9BSI1); test: Leishmania donovani Ubiquitin Activating Enzyme (LdE1); format: functional; details: 30 µM
T1 sequence (whole entry): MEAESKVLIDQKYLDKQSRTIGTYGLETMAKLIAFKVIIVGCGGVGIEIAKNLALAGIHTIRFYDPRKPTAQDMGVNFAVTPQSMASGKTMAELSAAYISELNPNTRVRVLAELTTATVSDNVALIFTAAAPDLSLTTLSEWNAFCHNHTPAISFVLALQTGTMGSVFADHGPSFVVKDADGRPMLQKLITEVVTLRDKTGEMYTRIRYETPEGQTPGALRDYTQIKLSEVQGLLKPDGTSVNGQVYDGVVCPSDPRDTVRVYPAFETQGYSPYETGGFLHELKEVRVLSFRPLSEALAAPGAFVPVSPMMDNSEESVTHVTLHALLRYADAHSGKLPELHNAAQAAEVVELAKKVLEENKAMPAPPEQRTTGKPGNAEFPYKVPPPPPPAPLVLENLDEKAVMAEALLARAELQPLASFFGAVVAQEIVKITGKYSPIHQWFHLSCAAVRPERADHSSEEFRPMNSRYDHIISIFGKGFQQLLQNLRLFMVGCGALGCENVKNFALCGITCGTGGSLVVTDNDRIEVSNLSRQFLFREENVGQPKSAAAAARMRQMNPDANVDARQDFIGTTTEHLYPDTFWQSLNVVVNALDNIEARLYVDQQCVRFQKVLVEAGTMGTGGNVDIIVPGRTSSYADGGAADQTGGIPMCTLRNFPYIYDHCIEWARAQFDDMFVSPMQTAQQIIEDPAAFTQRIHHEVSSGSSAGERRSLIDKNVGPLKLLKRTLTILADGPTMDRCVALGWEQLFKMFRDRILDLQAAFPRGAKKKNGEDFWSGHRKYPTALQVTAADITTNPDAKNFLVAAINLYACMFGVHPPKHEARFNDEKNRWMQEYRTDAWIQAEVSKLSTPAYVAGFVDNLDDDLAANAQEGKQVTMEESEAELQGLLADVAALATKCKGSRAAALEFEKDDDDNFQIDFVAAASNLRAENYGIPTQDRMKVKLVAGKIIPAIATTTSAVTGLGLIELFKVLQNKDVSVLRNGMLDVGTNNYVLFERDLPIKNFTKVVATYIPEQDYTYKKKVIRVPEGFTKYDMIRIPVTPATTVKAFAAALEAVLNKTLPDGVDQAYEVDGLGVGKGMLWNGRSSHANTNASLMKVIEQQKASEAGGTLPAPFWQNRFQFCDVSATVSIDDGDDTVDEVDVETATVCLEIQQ

[3] = biological target: AMP-activated protein kinase, AMPK (Homo sapiens) (UniProt P54646+O43741+P54619+Q9UGJ0+Q9Y478+Q13131+Q9UGI9); test: AMP-dependent Kinase enzyme assay. An in vitro enzyme assay that detects ADP turnover that is directly proportional to AMPK activity. This uses naive AMPK that is activated during the assay with MK-8722; format: functional; details: 30 µM
[4] = biological target: Sialic acid-binding Ig-like lectin 9 (Homo sapiens) (UniProt Q9Y336); test: Hs-Siglec9 ALPHAscreen SOP 20170721; details: 10 µM
Sialic acid-binding Ig-like lectin 9 (Homo sapiens), sequence (Q9Y336 whole entry): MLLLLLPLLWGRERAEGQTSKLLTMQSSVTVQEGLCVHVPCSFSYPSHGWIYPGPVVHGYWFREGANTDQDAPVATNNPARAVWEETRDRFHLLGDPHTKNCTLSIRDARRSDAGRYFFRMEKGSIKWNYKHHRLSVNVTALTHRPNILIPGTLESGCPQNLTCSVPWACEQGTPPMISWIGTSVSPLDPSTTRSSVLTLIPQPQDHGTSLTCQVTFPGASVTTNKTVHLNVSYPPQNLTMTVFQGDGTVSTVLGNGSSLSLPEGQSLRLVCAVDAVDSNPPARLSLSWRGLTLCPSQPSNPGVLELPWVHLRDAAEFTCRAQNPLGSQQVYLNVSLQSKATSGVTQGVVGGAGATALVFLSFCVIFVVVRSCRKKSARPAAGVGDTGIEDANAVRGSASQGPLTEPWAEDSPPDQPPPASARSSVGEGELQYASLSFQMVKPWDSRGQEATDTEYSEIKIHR

Trypanosoma cruzi = test: Trypanosoma cruzi phosphomannomutase and mannose-1-phosphate guanylyltransferase assay; format: functional; details: 10 µM
[5] = biological target: T2, Arginase-2, mitochondrial (Homo sapiens) (UniProt P78540); test: in vitro enzyme assay to detect the production of urea directly proportional to the activity of Arginase II; format: functional; details: 33.3 µM; also: in the data most compounds retested in dose-response had high values
T2 sequence (whole entry): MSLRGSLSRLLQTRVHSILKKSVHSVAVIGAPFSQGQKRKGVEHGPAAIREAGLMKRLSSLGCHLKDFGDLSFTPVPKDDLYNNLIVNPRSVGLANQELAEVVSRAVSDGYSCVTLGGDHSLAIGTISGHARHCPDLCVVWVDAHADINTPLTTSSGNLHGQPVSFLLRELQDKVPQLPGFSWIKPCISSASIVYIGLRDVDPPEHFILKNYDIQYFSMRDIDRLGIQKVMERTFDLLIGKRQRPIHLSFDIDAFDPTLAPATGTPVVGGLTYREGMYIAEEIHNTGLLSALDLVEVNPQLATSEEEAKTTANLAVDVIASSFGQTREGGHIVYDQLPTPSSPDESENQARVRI

[6] = biological target: T3, Proteasome subunit beta (Trypanosoma cruzi) (UniProt O96673); test: Trypanosoma cruzi proteasome chymotrypsin-like activity (TcProtChymo) assay.; also: in the data most compounds retested in dose-response had high values; format: functional; details: 9.37 µM
T3 sequence (whole entry): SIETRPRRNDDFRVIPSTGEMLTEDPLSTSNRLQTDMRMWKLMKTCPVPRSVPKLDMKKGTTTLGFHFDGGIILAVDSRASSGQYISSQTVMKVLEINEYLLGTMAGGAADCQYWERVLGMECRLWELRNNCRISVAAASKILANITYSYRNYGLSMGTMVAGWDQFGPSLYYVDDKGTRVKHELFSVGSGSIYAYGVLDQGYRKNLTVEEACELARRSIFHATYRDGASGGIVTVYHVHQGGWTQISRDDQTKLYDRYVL

Homo sapiens = species: Homo sapiens; test: To identify inhibition of the IFN signalling (Jak-Stat) pathway via expression of an eGFP reporter gene under the control of an IFN-stimulated response element (ISRE) containing MxA promoter.; format: functional; details: 30 µM
[7] = biological target: T4, Tyrosyl-tRNA synthetase, putative (Trypanosoma cruzi (strain CL Brener)) (UniProt Q4DSP6); test: Trypanosoma cruzi tyrosyl tRNA synthetase (TcYRS) _High Tyrosine SOP; format: functional; details: 30 µM; also: in the data most compounds retested in dose-response had high values
T4 sequence (whole entry): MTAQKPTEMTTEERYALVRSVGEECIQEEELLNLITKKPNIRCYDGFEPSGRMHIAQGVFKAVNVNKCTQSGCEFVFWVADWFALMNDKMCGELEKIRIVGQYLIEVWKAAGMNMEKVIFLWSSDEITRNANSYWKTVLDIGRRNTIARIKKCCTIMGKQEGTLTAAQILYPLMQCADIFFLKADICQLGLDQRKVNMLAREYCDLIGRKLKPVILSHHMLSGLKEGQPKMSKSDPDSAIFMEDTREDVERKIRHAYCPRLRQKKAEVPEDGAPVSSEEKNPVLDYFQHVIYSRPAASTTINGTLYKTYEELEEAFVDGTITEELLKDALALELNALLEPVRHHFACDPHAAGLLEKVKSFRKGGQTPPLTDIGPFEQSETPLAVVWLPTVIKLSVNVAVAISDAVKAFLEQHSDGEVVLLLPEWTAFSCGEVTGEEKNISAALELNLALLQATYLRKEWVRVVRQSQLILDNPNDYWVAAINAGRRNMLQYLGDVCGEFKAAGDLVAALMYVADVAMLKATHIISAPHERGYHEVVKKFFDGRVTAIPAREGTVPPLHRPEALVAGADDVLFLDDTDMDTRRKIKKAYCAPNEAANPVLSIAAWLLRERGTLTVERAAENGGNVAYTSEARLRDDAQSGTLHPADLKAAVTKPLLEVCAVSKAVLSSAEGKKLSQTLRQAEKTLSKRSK

[8] = biological target: T4, Tyrosyl-tRNA synthetase, putative (Trypanosoma cruzi (strain CL Brener)); test: Trypanosoma cruzi tyrosyl tRNA synthetase (TcYRS) SOP; format: functional; details: 30 µM
[9] = biological target: Chromo domain-containing protein 1 (Saccharomyces cerevisiae (strain ATCC 204508 / S288c) (Baker's yeast)) (UniProt P32657); test: ScCHD-1 Enzyme Inhibition Assay; format: functional; details: 30 µM; also: in the data most compounds retested in dose-response had high values
Chromo domain-containing protein 1 (Saccharomyces cerevisiae (strain ATCC 204508 / S288c) (Baker's yeast)), sequence (P32657 whole entry, the tested form may be a part): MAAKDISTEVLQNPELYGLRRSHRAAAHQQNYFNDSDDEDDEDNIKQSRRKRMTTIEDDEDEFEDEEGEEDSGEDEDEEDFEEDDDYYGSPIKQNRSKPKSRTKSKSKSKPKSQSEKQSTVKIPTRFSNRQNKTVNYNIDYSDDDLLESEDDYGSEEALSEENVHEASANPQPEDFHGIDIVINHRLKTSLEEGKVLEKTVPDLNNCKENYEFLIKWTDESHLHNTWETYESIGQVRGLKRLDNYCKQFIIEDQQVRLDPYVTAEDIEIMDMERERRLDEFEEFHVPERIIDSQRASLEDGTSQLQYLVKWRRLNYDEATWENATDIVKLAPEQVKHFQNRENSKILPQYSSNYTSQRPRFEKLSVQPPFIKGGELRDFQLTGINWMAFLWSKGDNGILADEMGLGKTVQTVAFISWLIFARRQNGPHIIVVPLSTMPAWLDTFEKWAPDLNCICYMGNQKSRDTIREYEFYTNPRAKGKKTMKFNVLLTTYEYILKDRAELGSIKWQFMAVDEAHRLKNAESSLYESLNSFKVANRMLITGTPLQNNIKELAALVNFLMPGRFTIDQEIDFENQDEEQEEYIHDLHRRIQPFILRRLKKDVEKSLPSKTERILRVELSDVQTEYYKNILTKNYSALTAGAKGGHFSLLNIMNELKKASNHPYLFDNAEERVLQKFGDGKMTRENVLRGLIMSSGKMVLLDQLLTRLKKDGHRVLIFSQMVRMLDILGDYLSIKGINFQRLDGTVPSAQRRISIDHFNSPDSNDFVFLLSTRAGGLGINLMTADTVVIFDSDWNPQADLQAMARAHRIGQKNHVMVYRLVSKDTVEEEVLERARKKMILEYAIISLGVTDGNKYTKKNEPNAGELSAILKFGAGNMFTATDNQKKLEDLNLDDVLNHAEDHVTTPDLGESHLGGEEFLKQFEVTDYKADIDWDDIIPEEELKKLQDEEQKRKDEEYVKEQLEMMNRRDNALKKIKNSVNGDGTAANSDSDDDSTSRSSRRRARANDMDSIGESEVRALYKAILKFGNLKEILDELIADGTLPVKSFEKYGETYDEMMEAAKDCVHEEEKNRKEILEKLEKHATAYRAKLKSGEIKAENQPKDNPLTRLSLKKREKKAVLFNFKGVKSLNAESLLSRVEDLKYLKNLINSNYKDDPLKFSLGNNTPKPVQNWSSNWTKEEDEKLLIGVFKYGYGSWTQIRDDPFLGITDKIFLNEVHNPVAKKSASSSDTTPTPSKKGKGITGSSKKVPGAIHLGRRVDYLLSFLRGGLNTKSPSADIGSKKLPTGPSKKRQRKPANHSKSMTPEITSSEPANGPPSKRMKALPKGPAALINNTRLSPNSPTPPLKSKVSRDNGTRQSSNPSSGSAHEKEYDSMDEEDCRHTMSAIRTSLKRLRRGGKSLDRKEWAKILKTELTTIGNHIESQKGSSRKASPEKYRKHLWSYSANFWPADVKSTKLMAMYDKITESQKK

Protein translocase subunit SecA (Escherichia coli (strain K12)), sequence (P10408 whole entry): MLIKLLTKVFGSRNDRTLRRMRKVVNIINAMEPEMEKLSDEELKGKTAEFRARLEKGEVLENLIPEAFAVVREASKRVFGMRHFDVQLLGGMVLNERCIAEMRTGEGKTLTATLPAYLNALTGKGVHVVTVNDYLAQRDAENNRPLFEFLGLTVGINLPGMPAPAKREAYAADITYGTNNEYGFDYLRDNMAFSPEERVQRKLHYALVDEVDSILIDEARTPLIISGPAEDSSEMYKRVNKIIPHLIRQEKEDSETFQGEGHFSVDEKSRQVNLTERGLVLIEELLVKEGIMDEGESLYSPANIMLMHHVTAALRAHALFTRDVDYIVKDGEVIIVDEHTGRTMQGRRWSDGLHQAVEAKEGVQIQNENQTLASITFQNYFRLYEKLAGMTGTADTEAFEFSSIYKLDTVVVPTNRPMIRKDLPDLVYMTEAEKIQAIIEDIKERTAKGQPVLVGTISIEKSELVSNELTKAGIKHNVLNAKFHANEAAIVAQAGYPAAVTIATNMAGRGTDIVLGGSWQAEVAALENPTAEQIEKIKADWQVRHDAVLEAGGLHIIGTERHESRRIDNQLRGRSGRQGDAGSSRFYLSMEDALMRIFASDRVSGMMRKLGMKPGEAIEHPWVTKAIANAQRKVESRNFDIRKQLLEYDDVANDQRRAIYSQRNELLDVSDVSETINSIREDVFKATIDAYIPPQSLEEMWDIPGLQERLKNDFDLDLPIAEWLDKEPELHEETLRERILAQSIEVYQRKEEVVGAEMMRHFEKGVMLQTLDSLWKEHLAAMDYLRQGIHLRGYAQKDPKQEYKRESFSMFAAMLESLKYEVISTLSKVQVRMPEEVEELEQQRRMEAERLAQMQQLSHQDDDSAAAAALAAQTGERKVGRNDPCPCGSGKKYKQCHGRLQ

| SMILES | Percent Effect [1] [%] | Percent Effect [2] [%] | Percent Effect [3] [%] | Percent Effect [4] [%] | Percent Effect (Trypanosoma cruzi) [%] | Percent Effect [5] [%] | Percent Effect [6] [%] | Percent Effect (Homo sapiens) [%] | Percent Effect [7] [%] | Percent Effect [8] [%] | Percent Effect [9] [%] |
| --- | --- | --- | --- | --- | --- | --- | --- | --- | --- | --- | --- |
| CC(C)NC(=O)N1CCC2(COCc3cnc(-c4cccnc4)nc32)C1 (stereo not given) | -3.55 | 2.7 | 6.5 | 0.534 | -6.94 | 4.78 | 12 | 6.17 | 1.08 | 5.13 | 2.74 |
| O=C(NCc1csc(Br)c1)c1ccc(=O)[nH]n1 | -0.0216 | 6.33 | 0.358 | -1.84 | -3.18 | 4.95 | 6.86 | 13.1 | 4.17 | -10.1 | -8.89 |
| Cc1cnc2n(c1=O)CC(C(=O)Nc1cccc3cccnc13)CS2 (stereo not given) | -3.5 | -2.74 | -76.9 | -1.76 | 5.88 | 0.455 | 8.87 | 5.24 | 1.07 | 0 | -2.86 |
| CC(=O)N1CCCN(C(=O)c2csc(-c3ccc(C)cc3C)n2)CC1 | -4.67 | 18.9 | -3.68 | 14.8 | 7.15 | -7.58 | 5.39 | 30 | 5.94 | 23.2 | -6.02 |
| CC(=O)c1cc(CC(=O)NCc2ccc(F)cc2)cs1 | -2.72 | 0 | 1.92 | 3.19 | 1.93 | -1.43 | 1.72 | -0.802 | 4.76 | 9.76 | -0.261 |
